Test results as given in the supplement of paper PMC11219838.
A number with no mark means an inactive call.

tested on: Meloidogyne hapla J2; experiment: proportion of mobile M. hapla J2 relative to DMSO control (fraction of DMSO control); higher = more viable, less nematicidal, active = 0.7 or less; conditions: 60 µM; 5 days; temperature: 20 °C
Method in brief: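 About 25 M. hapla J2 were added per 96-well well in distilled water, and compound was pinned to 60 µM final (0.6% v/v DMSO). Sealed plates were shaken at 200 rpm for 5 days at 20 °C, then 2 µL 1 M NaOH was added before microscopic mobility scoring. Mobility was divided by the mean of eight DMSO wells on the same plate, and two biological replicates were averaged.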

Structure (SMILES)	proportion of mobile M. hapla J2
COc1nc(C)ccc1-c1noc(-c2ccccc2C)n1	0.668 (active)
COc1ccc(Cl)cc1-c1noc(-c2ccccc2C)n1	0.93
CCOc1ccc(NC(=O)CSc2nnc(-c3ccncc3)o2)cc1	0.897
Fc1ccc(-c2noc(COc3ccccc3Cl)n2)cc1	1.03
CCOc1ccccc1NC(=O)CSc1nnc(-c2ccco2)o1	1.01
CNC(=O)c1ccccc1-c1nc(-c2ccccc2Cl)no1	1
COc1ccc(OCc2nc(-c3ccccc3)no2)cc1	0.891
Cc1ccc(-c2noc(-c3ccccc3OCC(N)=O)n2)cc1	1.04
Cc1cccc(-c2nnc(SCC(=O)Nc3ccccc3F)o2)c1	0.753
Cc1ccccc1-c1noc(-c2ccccc2OCC(N)=O)n1	0.993
Clc1ccc(-c2nc(-c3ccncc3)no2)cc1	1.03
Cc1ccccc1-c1nnc(SCC(=O)Nc2cc(C(F)(F)F)ccc2N2CCOCC2)o1	0.934
Cc1cccc(-c2noc(-c3ccc(C)c(Cl)c3)n2)c1	1.01
CC1CC(C)CN(C(=O)CSc2nnc(-c3ccccc3)o2)C1 (stereo not given)	1.02
CCOc1nc(-c2ccc(C)cc2)ccc1-c1noc(-c2ccco2)n1	0.944
COc1ccc(-c2nnc(SCc3csc(N)n3)o2)cc1	0.941
COc1ccccc1NC(=O)CSc1nnc(-c2ccc(Cl)cc2)o1	0.902
Cc1ccccc1OCc1nc(-c2ccc3c(c2)OCO3)no1	0.878
Cc1cccc(OCc2nc(-c3ccccc3Cl)no2)c1	1.08
COc1ccccc1-c1nnc(SCC(=O)Nc2ccccc2Cl)o1	0.973
